Calls of active or inactive are those of the source.

Assay [1] in a line: anti-His antibody binders, primary screen, artefact control for SMM control protein annotation, biochemical, small-molecule microarray, 635 nm fluorescence (AID 1128).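 Further: score merges feature fluorescence with signal-to-noise for each printed compound spot.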 The settings on record: anti-His Alexa647 antibody binding, higher = more signal.
For assay [2], the system named is Human papillomavirus type 1a E7 protein (residues 1-88). Description: HPV1a E7 small-molecule binders, primary screen, biochemical, small-molecule microarray, residues 1-88, 635 nm (AID 1129). The following applies: small-molecule microarray binding, fluorescence 635 nm; higher = more signal.
The target in assay [3] is Focal adhesion kinase 1 (Homo sapiens) (UniProt Q05397). Kind of assay: small-molecule microarray binders of FAK, primary screen, biochemical, 635/667 nm fluorescence, BSA, DTT (AID 1130).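 Further: composite of spot emission at 667 nm and signal to noise over triplicate slides.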 The settings on record: PTK2 binding, 635 nm fluorescence, higher = more signal.
Sequence of Focal adhesion kinase 1 (Homo sapiens) (Q05397 whole entry, looked up): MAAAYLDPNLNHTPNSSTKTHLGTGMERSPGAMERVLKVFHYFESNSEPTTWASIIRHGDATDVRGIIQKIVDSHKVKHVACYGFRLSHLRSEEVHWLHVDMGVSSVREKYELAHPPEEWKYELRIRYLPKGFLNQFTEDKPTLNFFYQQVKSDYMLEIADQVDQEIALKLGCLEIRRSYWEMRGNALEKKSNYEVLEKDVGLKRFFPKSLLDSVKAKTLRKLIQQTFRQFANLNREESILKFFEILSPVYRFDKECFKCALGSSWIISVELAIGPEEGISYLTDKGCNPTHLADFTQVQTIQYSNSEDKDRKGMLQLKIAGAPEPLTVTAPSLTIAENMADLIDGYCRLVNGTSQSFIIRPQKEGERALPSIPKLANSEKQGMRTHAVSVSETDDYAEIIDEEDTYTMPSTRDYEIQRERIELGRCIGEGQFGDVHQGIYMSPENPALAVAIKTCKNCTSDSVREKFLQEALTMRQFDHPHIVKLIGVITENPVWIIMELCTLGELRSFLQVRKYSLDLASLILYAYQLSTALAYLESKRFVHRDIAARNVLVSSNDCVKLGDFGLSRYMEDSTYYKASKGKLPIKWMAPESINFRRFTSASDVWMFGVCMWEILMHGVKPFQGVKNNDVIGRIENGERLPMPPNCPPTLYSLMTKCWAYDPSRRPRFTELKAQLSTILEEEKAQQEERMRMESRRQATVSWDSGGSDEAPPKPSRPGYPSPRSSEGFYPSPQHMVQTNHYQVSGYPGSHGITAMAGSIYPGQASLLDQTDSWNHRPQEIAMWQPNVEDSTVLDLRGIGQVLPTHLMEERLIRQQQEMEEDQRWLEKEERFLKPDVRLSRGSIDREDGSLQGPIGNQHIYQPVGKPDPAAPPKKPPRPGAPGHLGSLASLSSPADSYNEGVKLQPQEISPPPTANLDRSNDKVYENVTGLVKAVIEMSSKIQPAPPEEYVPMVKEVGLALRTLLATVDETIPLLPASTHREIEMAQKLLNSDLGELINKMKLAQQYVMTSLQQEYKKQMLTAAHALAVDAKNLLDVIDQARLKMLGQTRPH
Assay [4] concerns Fibrinogen (Alexa647-labelled). Kind of assay: fibrinogen binders on compound microarrays, profiling panel, artefact control for SMM control-protein annotation, biochemical, small-molecule microarray, 635/667 nm fluorescence (AID 1131).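 Further: z-score merges 667 nm fluorescence with per-spot signal-to-noise over triplicate slides.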 The settings on record: fibrinogen-A647 binding fluorescence, higher = more signal.
For assay [5], the target named is Follistatin (Homo sapiens) (UniProt P19883). Kind of assay: follistatin binders on small-molecule microarrays, primary screen, biochemical, small-molecule microarray, 635/667 nm fluorescence (AID 1132). The following applies: FST binding, 635 nm fluorescence, higher = more signal.
Sequence of Follistatin (Homo sapiens) (P19883 whole entry, looked up): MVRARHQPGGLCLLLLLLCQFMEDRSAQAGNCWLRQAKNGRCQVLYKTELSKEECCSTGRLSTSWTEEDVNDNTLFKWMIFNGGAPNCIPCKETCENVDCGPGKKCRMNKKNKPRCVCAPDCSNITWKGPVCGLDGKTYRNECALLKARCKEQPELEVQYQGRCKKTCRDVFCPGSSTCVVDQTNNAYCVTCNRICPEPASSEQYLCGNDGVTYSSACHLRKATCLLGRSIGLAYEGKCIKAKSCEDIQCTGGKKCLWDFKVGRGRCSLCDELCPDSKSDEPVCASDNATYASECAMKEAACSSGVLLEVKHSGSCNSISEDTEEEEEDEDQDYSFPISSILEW
For assay [6], the target named is Fibroblast growth factor 2 (Homo sapiens) (UniProt P09038). Kind of assay: FGF2 binders on small-molecule microarrays, primary screen, biochemical, small-molecule microarray, 635/667 nm fluorescence (AID 1133). The settings on record: small-molecule microarray binding, FGF2, fluorescence 635/667; higher = more signal.
Sequence of Fibroblast growth factor 2 (Homo sapiens) (P09038 whole entry, looked up): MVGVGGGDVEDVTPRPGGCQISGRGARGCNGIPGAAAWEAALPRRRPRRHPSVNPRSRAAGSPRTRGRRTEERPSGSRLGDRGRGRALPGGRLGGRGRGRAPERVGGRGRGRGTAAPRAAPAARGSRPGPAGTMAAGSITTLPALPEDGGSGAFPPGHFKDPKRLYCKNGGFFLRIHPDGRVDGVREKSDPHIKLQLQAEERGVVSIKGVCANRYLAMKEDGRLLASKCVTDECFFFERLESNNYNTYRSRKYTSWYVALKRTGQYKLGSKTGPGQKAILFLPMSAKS
Assay [7] is described as follows: mitochondrial membrane potential change in A549 cells, profiling panel, cell-based, JC-1 fluorescence, basal, 24 h, 100 nL (AID 1138).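 Further: A549 lung adenocarcinoma cells under basal conditions with no added stimulus; test concentration not given here.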 The following applies: higher = more signal.
For a further assay, the system named is Lefty1. Kind of assay: Lefty1 binders on small-molecule microarrays, primary screen, biochemical, small-molecule microarray, 635/667 nm fluorescence (AID 1139). The following applies: small-molecule microarray binding, fluorescence 635/667; higher = more signal.
Assay [8] relates to wheat germ agglutinin (Triticum aestivum), Alexa647-labelled. Description: wheat germ agglutinin binders on compound microarrays, profiling panel, artefact control for SMM control-protein annotation, biochemical, small-molecule microarray, 635/667 nm fluorescence (AID 1140).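 Further: score merges 667 nm feature emission with signal to noise over triplicate slides.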 The following applies: WGA-A647 binding, 635 nm fluorescence, higher = more signal.
Assay [9] concerns the target Luciferin 4-monooxygenase (Photinus pyralis) (UniProt P08659). Kind of assay: firefly luciferase enzyme inhibitors, primary screen, biochemical, luminescence, purified enzyme, 2006 set (AID 1141).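 Further: cell-free assay with purified firefly luciferase at 100 ng per well in PBS; test concentration not given here.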 The settings on record: SteadyGlo luminescence, 30 min, higher = more signal, called active from +8 up or from −8 down.

Sequence of Luciferin 4-monooxygenase (Photinus pyralis) (P08659 whole entry, looked up): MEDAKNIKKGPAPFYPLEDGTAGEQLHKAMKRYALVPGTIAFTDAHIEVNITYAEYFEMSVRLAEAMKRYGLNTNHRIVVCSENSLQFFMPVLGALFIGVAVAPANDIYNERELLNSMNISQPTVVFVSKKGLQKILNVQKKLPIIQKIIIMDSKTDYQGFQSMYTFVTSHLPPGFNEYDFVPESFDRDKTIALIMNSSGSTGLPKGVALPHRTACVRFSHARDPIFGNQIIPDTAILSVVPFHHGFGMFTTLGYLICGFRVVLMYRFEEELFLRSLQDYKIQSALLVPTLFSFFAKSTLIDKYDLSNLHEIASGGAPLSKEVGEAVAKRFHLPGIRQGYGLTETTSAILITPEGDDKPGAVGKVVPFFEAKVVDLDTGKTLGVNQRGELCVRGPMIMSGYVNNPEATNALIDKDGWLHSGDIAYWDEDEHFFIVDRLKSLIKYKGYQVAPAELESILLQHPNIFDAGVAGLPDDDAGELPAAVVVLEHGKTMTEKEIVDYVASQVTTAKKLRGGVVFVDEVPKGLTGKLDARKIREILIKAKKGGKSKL

Consider `C=C(COC)/C(=C/C[C@@H](OC(=O)c1ccncc1)c1cccc(OCCO)c1)c1cnc2ccccc2c1`, for which the composite z-score amounted to 2.26 in [1]; 1.17 in assay [2]; 0.191 in assay [3]; 0.922 in [4]; 1.48 in [5]; 1.68 in [6]. Further, the composite z-score in the assay with Lefty1 stood at 1.64; in assay [8], 1.55. Besides, the z-score is 0.746 in assay [7] and -1.68 (inactive) in assay [9].

Consider `O=C1OCC=C[C@H]2OC34C=CCN(c5ccc(Cl)cc5)C(=O)[C@H]3N(CCCCCO)C(=O)[C@@H]4[C@@H]12` (stereo not given in full), for which the composite z-score is 3.93 in assay [1]; -0.434 in assay [2]; 0.0336 in assay [3]; -0.825 in [4]; -1.03 in assay [5]; -0.994 in [6]. Besides, the values for the composite z-score (in the assay with Lefty1; in assay [8]) were -1.52 and -0.519, respectively. Further, the z-score was 0.731 in [7] and -0.232 (inactive) in assay [9].

`C=CCOC(=O)[C@@H]1[C@H]2C(=O)O[C@H](c3ccccc3)[C@H](c3ccccc3)N2[C@H](c2ccc(OCCOC(=O)[C@H]3C[C@H]4C(=O)N[C@@H](CCCCNC(C)=O)C(=O)N4[C@H]3c3cccc(OCCO)c3)cc2)[C@@]12C(=O)Nc1ccc(I)cc12`: the composite z-score is 1.98 in [1]; 1.19 in assay [2]; 0.323 in assay [3]; 0.777 in assay [4]; 1.43 in assay [5]; 1.45 in assay [6]. Moreover, the composite z-score in the assay on Lefty1 is 1.28; in assay [8], -0.045. The z-score in assay [7] is -1.11; in assay [9], -0.662 (inactive).

On to `C[C@]1(C(=O)O)c2ccccc2C(=O)N(Cc2ccccc2)[C@H]1c1ccc(CO)cc1`, for which the composite z-score in assay [1] was -1.17; in assay [2], -2.07; in assay [3] it was 0.343; in [4] it was -2.48; in [5] it was -0.828; in assay [6], -1.33. The values for the composite z-score (in the assay with Lefty1; in assay [8]) were -2.05 and -1.37, respectively. For the same compound, the values for the z-score in assay [7] and in assay [9] were 0.686 and -0.84 (inactive), respectively.

As for `CCCC[C@@H]1C[C@H]1[C@@H](NC(=O)c1ccccc1)c1ccc(Cl)cc1`, the composite z-score in [1] is -0.0782; in assay [2], -1.52; in [3], 0.528; in [4], -2.07; in assay [5] it was -2.37; in [6], -1.9. Further, the figures for the composite z-score (in the assay with Lefty1; in assay [8]) were -2.22 and -1.6, respectively. Also, the z-score was 1.66 in assay [7] and 0.923 (inactive) in assay [9].

As to `CN1C2C=C(CCCO)C(C3C(=O)N(C(N)=O)C(=O)C32)C1c1cccs1` (stereo not given), the composite z-score in assay [1] was 0.738; in assay [2], 0.151; in [3] it was -0.111; in [4], -0.451; in assay [5], 0.044; in [6], -0.22. The figures for the composite z-score (in the assay on Lefty1; in assay [8]) were 0.38 and -0.303, respectively. Further, the results for the z-score in assay [7] and in assay [9] were -0.405 and -0.655 (inactive), respectively.

With `CC(C)C(CO)N1C(=O)[C@]2(C)C3C(=O)OCCC/C=C\[C@H]3OC23C=CCN(c2ccc(Cl)cc2)C(=O)[C@@H]13` (stereo not given in full), the composite z-score is -0.0262 in assay [1]; -0.456 in [2]; 0.118 in assay [3]; -0.809 in assay [4]; -0.223 in assay [5]; -0.815 in assay [6]. Also, the composite z-score in the assay with Lefty1 was 0.211; in [8], -0.367. The z-score in assay [7] was 0.612; in assay [9], -0.657 (inactive).

Turning to `O=C1OCCC=C[C@H]2OC34C=CCN(c5ccc(Cl)cc5)C(=O)[C@H]3N(CCCCCO)C(=O)[C@@H]4C12` (stereo not given in full), the composite z-score in assay [1] was 3.41; in assay [2], -0.457; in [3], -0.226; in assay [4], -0.929; in assay [5], -0.514; in assay [6] it was -0.297. Moreover, the composite z-score in the assay with Lefty1 was -0.314; in assay [8], -0.21. In addition, the z-score is 2.6 in assay [7] and -1.31 (inactive) in [9].

With `COCCCNC(=O)[C@@H]1c2ccccc2C(=O)N(Cc2ccccc2C(F)(F)F)[C@H]1c1ccc(CO)cc1`, the composite z-score in assay [1] was -0.175; in [2], 0.569; in assay [3], 0.278; in assay [4], -0.873; in assay [5], -0.211; in assay [6] it was -0.372. For the same compound, the results for the composite z-score (with Lefty1; in [8]) were -0.295 and -0.488, respectively. In addition, the z-score was 2.81 in assay [7] and -1.26 (inactive) in assay [9].

On to `CC(C)OC(=O)CC(=O)CC(O)c1cccc(C#N)c1` (stereo not given), for which the composite z-score in assay [1] is 0.797; in assay [2] it was 0.828; in [3], 0.763; in assay [4], 0.974; in [5], 0.102; in [6], -0.51. Further, the composite z-score was -0.0714 in the assay on Lefty1 and 0.841 in assay [8]. Besides, the z-score in assay [7] is 0.67; in assay [9], 1.2 (inactive).

Take `O=C1O[C@@H](c2ccccc2)[C@@H](c2ccccc2)N2[C@@H](c3ccccc3OCCO)[C@]3(C(=O)Nc4ccc(C#CCCO)cc43)[C@@H](C(=O)N3CCN(c4ncccn4)CC3)[C@H]12`: the composite z-score was 1.72 in [1]; 1.19 in assay [2]; 0.747 in [3]; 0.946 in assay [4]; 0.389 in assay [5]; -0.0344 in assay [6]. For the same compound, the composite z-score in the assay with Lefty1 turned out to be 0.081; in assay [8], 0.65. The z-score in assay [7] is 0.679; in [9], 0.27 (inactive).

In the case of `C[C@H]1C2=C3C(CC[C@H]4C(OCc5ccc(F)cc5C(F)(F)F)OC[C@](C)([C@@H]34)N(C(=O)OC(C)(C)C)C2)C(CO)C1CO` (stereo not given in full), the composite z-score in [1] is 0.0803; in assay [2] it was 1.12; in assay [3] it was 0.882; in [4], 0.944; in assay [5], 0.578; in [6], -1.89. Further, the composite z-score in the assay on Lefty1 was -0.781; in assay [8] it was 0.608. Besides, the z-score was 1.31 in assay [7] and 0.608 (inactive) in [9].

For the compound `COCCOC(=O)N1C(=O)[C@@]2(c3cc(C#CC4=CCCCC4)ccc31)[C@H](C(=O)N1CCN(c3ncccn3)CC1)[C@H]1C(=O)O[C@H](c3ccccc3)[C@H](c3ccccc3)N1[C@@H]2c1ccc(O)cc1`, the composite z-score in assay [1] was found to be 1.26; in [2] it was 1.19; in assay [3], 0.778; in [4], 0.804; in assay [5], 1.21; in [6] it was 0.29. Also, the composite z-score in the assay with Lefty1 was determined as 0.819; in [8], 1.11. Besides, the z-score in [7] is -1.05; in assay [9], -0.94 (inactive).

For `O=C1NCC(=O)N2[C@@H]1C[C@@H](C(=O)O)[C@H]2c1ccc(O)cc1`, the composite z-score in assay [1] is 3.15; in assay [2], 1.19; in assay [3], 0.278; in [4] it was 0.8; in assay [5] it was 1.38; in assay [6], 1.9. Further, the composite z-score in the assay with Lefty1 came out at 1.56; in [8], 0.255. In addition, the z-score in assay [7] was 0.563; in [9], -0.504 (inactive).

In the case of `COC(=O)C1(Cc2ccccc2)C=C2C(=C(C(C)C)C(=O)C2C)CN1` (stereo not given), the composite z-score in assay [1] is 3.27; in assay [2] it was -0.11; in [3], 0.757; in assay [4], -0.72; in assay [5], -1.25; in assay [6], -1.07. Moreover, the values for the composite z-score (in the assay on Lefty1; in assay [8]) were -1.36 and 0.349, respectively. Moreover, the z-score is -1.83 in [7] and 1.27 (inactive) in assay [9].

Turning to `O=c1cccc(-c2cccc(Cl)c2)o1`, the composite z-score was 0.417 in [1]; 1.11 in assay [2]; 0.682 in assay [3]; 0.2 in assay [4]; -0.0992 in assay [5]; -0.332 in [6]. Further, the composite z-score is -0.014 in the assay on Lefty1 and 0.11 in assay [8]. For the same compound, the z-score in assay [7] is 0.0374; in [9], 0.672 (inactive).
